Assay results reported in PubChem BioAssay AID1159580 (chemical genetic matrix, 2015).
Screen size: about 5,500 compounds; about 2,000 (36%) were called active. About 18% were inconclusive and are not listed. Rule as the data show it: active = normalized growth mostly below about 0.91 (no sharp cut-off); inconclusive = no clear call, values can overlap the other calls; inactive = mostly above about 0.92. This is one part of the list.

Experiment: chemical genetic growth profiling, strain panel (AID 1159580);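 also: tested at 20 µM; growth read once vehicle control cultures reached saturation at 30 °C; 1 = growth at the plate median or of vehicle wells; lower values mean less growth of the strain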
Conditions: growth OD

Measured: normalized growth

C[N+]1(C)C[C@H](O)[C@H](C(=O)[O-])C1
inactive: S. cerevisiae deletion strains, locus YJR043C, strain POL32, active compounds read low 0.995 | S. cerevisiae deletion strains, locus YJR075W, strain HOC1, active compounds read low 0.994 | S. cerevisiae deletion strains, locus YKL009W, strain mrt4, active compounds read low 0.991 | S. cerevisiae deletion strains, locus YKL068W, active compounds read low 0.996 | S. cerevisiae deletion strains, locus YKL085W, strain MDH1 (second series), active compounds read low 0.988 | S. cerevisiae deletion strains, locus YKL085W, strain MDH1, active compounds read low 0.988 | S. cerevisiae deletion strains, locus YKL160W, strain elf1, active compounds read low 0.993 | S. cerevisiae deletion strains, locus YKL190W, strain CNB1, active compounds read low 1.01 | S. cerevisiae deletion strains, locus YKR001C, strain vps1, active compounds read low 0.995 | S. cerevisiae deletion strains, locus YKR026C, strain gcn3, active compounds read low 1.01 | S. cerevisiae deletion strains, locus YKR091W, strain srl3, active compounds read low 1.01 | S. cerevisiae deletion strains, locus YLL001W, strain dnm1, active compounds read low 1 | S. cerevisiae deletion strains, locus YLL026W, active compounds read low 1.02 | S. cerevisiae deletion strains, locus YLL041C, strain sdh2, active compounds read low 1.01 | S. cerevisiae deletion strains, locus YLR027C, strain aat2, active compounds read low 1.01 | S. cerevisiae deletion strains, locus YLR039C, strain RIC1, active compounds read low 1.02 | S. cerevisiae deletion strains, locus YLR058C, strain SHM2, active compounds read low 1.01 | S. cerevisiae deletion strains, locus YLR102C, strain apc9, active compounds read low 0.995 | S. cerevisiae deletion strains, locus YLR221C, strain rsa3, active compounds read low 0.997 | S. cerevisiae deletion strains, locus YLR258W, strain gsy2, active compounds read low 1.03 | S. cerevisiae deletion strains, locus YLR262C, strain YPT6 (second series), active compounds read low 1.02 | S. cerevisiae deletion strains, locus YLR262C, strain YPT6, active compounds read low 1.01 | S. cerevisiae deletion strains, locus YLR268W, strain sec22, active compounds read low 0.991 | S. cerevisiae deletion strains, locus YLR320W, strain mms22, active compounds read low 1.03 | S. cerevisiae deletion strains, locus YLR330W, strain CHS5, active compounds read low 1 | S. cerevisiae deletion strains, locus YLR342W, strain FKS1 (second series), active compounds read low 1.02 | S. cerevisiae deletion strains, locus YLR342W, strain FKS1, active compounds read low 1.01 | S. cerevisiae deletion strains, locus YLR357W, strain rsc2, active compounds read low 1.02 | S. cerevisiae deletion strains, locus YLR370C, strain arc18, active compounds read low 1.02 | S. cerevisiae deletion strains, locus YLR371W, strain rom2, active compounds read low 0.996 | S. cerevisiae deletion strains, locus YLR384C, strain iki3, active compounds read low 1.02 | S. cerevisiae deletion strains, locus YLR418C, strain cdc73, active compounds read low 1.01 | S. cerevisiae deletion strains, locus YML016C, strain PPZ1, active compounds read low 1.01 | S. cerevisiae deletion strains, locus YML032C, strain rad52, active compounds read low 0.991 | S. cerevisiae deletion strains, locus YML120C, strain ndi1, active compounds read low 0.991 | S. cerevisiae deletion strains, locus YML124C, strain tub3, active compounds read low 0.997 | S. cerevisiae deletion strains, locus YMR058W, strain fet3, active compounds read low 1.01 | S. cerevisiae deletion strains, locus YMR078C, strain ctf18, active compounds read low 1.01 | S. cerevisiae deletion strains, locus YMR125W, strain sto1, active compounds read low 1.02 | S. cerevisiae deletion strains, locus YMR129W, active compounds read low 1.01 | S. cerevisiae deletion strains, locus YMR205C, strain PFK2, active compounds read low 1.04 | S. cerevisiae deletion strains, locus YMR223W, strain ubp8, active compounds read low 0.989 | S. cerevisiae deletion strains, locus YMR231W, strain pep5, active compounds read low 1.01 | S. cerevisiae deletion strains, locus YMR263W, strain SAP30, active compounds read low 1.02 | S. cerevisiae deletion strains, locus YMR307W, strain GAS1, active compounds read low 1.07 | S. cerevisiae deletion strains, locus YNL067W, strain RPL9B, active compounds read low 1.01 | S. cerevisiae deletion strains, locus YNL071W, strain lat1, active compounds read low 1.02 | S. cerevisiae deletion strains, locus YNL128W, strain TEP1, active compounds read low 1.01 | S. cerevisiae deletion strains, locus YNL153C, strain GIM3, active compounds read low 1.01 | S. cerevisiae deletion strains, locus YNL209W, strain ssb2, active compounds read low 1.01 | S. cerevisiae deletion strains, locus YNL233W, strain BNI4, active compounds read low 1.01 | S. cerevisiae deletion strains, locus YNL248C, strain rpa49, active compounds read low 0.98 | S. cerevisiae deletion strains, locus YNL250W, strain rad50, active compounds read low 0.992 | S. cerevisiae deletion strains, locus YNL271C, strain bni1, active compounds read low 0.995 | S. cerevisiae deletion strains, locus YNL298W, strain CLA4, active compounds read low 1 | S. cerevisiae deletion strains, locus YNL307C, strain MCK1, active compounds read low 1.01 | S. cerevisiae deletion strains, locus YNL322C, strain KRE1 (second series), active compounds read low 1.02 | S. cerevisiae deletion strains, locus YNL322C, strain KRE1, active compounds read low 1.01 | S. cerevisiae deletion strains, locus YNR049C, strain mso1, active compounds read low 1.01 | S. cerevisiae deletion strains, locus YNR052C, strain pop2, active compounds read low 1 | S. cerevisiae deletion strains, locus YOL006C, strain TOP1, active compounds read low 1.06 | S. cerevisiae deletion strains, locus YOL012C, strain htz1 0.813 | S. cerevisiae deletion strains, locus YOL147C, strain pex11, active compounds read low 1 | S. cerevisiae deletion strains, locus YOR001W, strain rrp6, active compounds read low 0.989 | S. cerevisiae deletion strains, locus YOR061W, strain CKA2, active compounds read low 1 | S. cerevisiae deletion strains, locus YOR069W, strain VPS5, active compounds read low 1 | S. cerevisiae deletion strains, locus YOR070C, strain gyp1, active compounds read low 1.01 | S. cerevisiae deletion strains, locus YOR080W, strain dia2, active compounds read low 1.01 | S. cerevisiae deletion strains, locus YOR083W, strain WHI5, active compounds read low 0.979 | S. cerevisiae deletion strains, locus YOR106W, strain vam3, active compounds read low 0.996 | S. cerevisiae deletion strains, locus YOR136W, strain idh2, active compounds read low 0.996 | S. cerevisiae deletion strains, locus YOR144C, strain elg1, active compounds read low 0.996 | S. cerevisiae deletion strains, locus YOR184W, strain ser1, active compounds read low 1.01 | S. cerevisiae deletion strains, locus YOR265W, strain rbl2, active compounds read low 1.01 | S. cerevisiae deletion strains, locus YOR270C, strain vph1, active compounds read low 1.02 | S. cerevisiae deletion strains, locus YOR290C, strain snf2, active compounds read low 1 | S. cerevisiae deletion strains, locus YOR316C, strain cot1, active compounds read low 0.995 | S. cerevisiae deletion strains, locus YPL051W, strain arl3, active compounds read low 1.02 | S. cerevisiae deletion strains, locus YPL055C, strain LGE1, active compounds read low 1.03 | S. cerevisiae deletion strains, locus YPL078C, strain atp4, active compounds read low 1 | S. cerevisiae deletion strains, locus YPL106C, strain sse1, active compounds read low 1.04 | S. cerevisiae deletion strains, locus YPL240C, strain hsp82, active compounds read low 1.02 | S. cerevisiae deletion strains, locus YPL241C, strain CIN2, active compounds read low 1.01 | S. cerevisiae deletion strains, locus YPR119W, strain clb2, active compounds read low 1 | S. cerevisiae deletion strains, locus YPR141C, strain kar3, active compounds read low 1 | S. cerevisiae deletion strains, locus YPR163C, strain tif3, active compounds read low 0.996 | S. cerevisiae deletion strains, locus YPR167C, strain met16, active compounds read low 0.995 | S. cerevisiae deletion strains, strain wtn01, active compounds read low 0.988 | S. cerevisiae strains, strain wild type, active compounds read low 1
